Rows were chosen to be rich in hits. Some 11% of all compounds tested hit in one or more screens of this group.
NIH3T3 tox: NIH 3T3 cell cytotoxicity; NIH 3T3 viability, CellTiter-Glo ATP luminescence, 48-72 h; Potency, µM (highest dose often 96.7 µM), usual class: inhibitors; 4.3% of 94,000 active; AID 1345082; also: nearly all actives have a fitted effect of over 55% in size
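Mouse fibroblast NIH 3T3 cells, 400 per well, received compound via pintool and were incubated for 48 or 72 hr prior to CellTiter-Glo ATP luminescence measurement.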
NPR1 antag: blocks ANP-stimulated signaling of human Npr1 receptor. AID 1347048. P16066. HEK293 hNpr1 GloSensor cGMP, ANP-stimulated luminescence. Potency, µM (top dose mostly 46.3 µM), most hits filed as inhibitors. 1.6% of 76,000 active; calls by dose curve; also: nearly all actives have a fitted effect of over 60% in size
Target sequence (P16066 whole entry, looked up): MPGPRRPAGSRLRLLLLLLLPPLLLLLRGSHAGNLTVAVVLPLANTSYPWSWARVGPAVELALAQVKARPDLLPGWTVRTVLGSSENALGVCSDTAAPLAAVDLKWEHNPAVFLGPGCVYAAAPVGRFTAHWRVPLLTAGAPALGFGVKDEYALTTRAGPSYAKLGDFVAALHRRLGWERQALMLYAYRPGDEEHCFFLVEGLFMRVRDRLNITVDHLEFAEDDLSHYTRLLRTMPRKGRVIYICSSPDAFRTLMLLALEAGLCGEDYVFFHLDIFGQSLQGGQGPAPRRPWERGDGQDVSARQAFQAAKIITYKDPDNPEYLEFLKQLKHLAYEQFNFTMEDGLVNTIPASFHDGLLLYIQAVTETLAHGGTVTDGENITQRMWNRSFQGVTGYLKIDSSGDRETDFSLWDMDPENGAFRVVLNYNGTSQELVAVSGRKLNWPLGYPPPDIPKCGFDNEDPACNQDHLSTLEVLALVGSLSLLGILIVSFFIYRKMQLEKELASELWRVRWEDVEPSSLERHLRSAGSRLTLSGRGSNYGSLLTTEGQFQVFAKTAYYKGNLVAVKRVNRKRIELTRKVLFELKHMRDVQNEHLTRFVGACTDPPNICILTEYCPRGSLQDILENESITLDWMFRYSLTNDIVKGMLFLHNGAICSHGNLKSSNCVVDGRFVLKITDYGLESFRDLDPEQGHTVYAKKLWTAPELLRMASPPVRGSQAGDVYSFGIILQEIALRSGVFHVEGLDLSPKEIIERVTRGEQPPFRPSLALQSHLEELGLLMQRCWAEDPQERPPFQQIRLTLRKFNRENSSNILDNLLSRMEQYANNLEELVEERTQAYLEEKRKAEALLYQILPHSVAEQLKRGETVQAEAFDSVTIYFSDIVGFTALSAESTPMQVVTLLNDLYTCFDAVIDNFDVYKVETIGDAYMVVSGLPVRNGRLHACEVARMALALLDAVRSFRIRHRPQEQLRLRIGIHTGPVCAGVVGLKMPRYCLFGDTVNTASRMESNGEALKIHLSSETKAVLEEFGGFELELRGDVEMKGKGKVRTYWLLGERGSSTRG
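Compound pre-incubated 30 min at room temperature on GloSensor-loaded HEK293 cells stably carrying hNpr1 and the pGS-40F cGMP biosensor. Stimulation uses hNppA at 0.1 nM final; luminescence is taken at baseline and 20 min post-agonist.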
HEK cytotox: kills HEK 293 cells. Potency, µM (titrated, usually from 115 µM), hits mostly inhibitors. HEK 293 viability, ATP luminescence (CellTiter-Glo), 48-72 h. 6.6% of 94,000 active; also: nearly all actives have a fitted effect of over 60% in size
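ATP-coupled CellTiter-Glo luminescence served as viability read-out, recorded 10 min after reagent addition at room temperature. HEK 293 cells, 250 cells/well, had been incubated with pintool-transferred compound for 48 or 72 hr at 37 degree Celsius.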
Luciferase inh: inhibitors of firefly (Photinus pyralis) luciferase | P08659 | purified P. pyralis luciferase, luminescence, biochemical | Potency, µM (top dose mostly 115 µM), hits mostly inhibitors | 2.5% of 76,000 active; also: nearly all actives have a fitted effect of over 65% in size
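Luminescence read by CCD imager after adding enzyme (10nM final) to wells holding compound, titrated in qHTS. Substrates 10uM each D-luciferin and ATP; buffer 50mM Tris acetate pH 7.5, 10mM Mg acetate, Tween-20, BSA.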
Hits are given with their value; - = inactive; ? = inconclusive; . = no result given. Unless noted, calls follow the shape of the dose curve; as a rule, active = well fitted curve in the direction sought with a large enough effect; inconclusive = small, poorly fitted or top-dose-only effect, or another doubt; inactive = no such curve, though single readings can be large; an effect the other way counts as inactive or inconclusive.

SMILES	NIH3T3 tox	NPR1 antag	HEK cytotox	Luciferase inh
CC(=O)N1CCc2c(nc(-c3ccccn3)nc2N(C)CCCN(C)C)C1	-	-	-	-
O=C(NCc1cccc(C(F)(F)F)c1)c1cn2cc(-c3cccc(C(F)(F)F)c3)sc2n1	-	.	-	.
Cn1ncc2c(C(=O)NCc3cccnc3)cc(-c3ccc(Cl)nc3)nc21	22µM	.	?	.
CN1C(=O)C2(CCN(Cc3ccc(F)cc3)C2)c2ccccc21 (stereo not given)	?	-	70.8µM	-
CN(C)c1cccc(C(=O)NCC2CCN(c3cc(-c4ccc(Cl)cc4)[nH]n3)CC2)c1	40µM	-	?	?
COc1cccc(C(=O)N2CCC(N3C[C@H](O)C[C@H]3C(=O)N3CC=C(c4ccccc4)CC3)CC2)c1	-	-	79µM	-
CN(Cc1ccc(F)cc1)c1ccc2ncc(Nc3ccc4c(c3)OCO4)n2n1	28.2µM	?	63.1µM	-
c1nc(-c2cc(NC3CCNCC3)nc3[nH]ccc23)c2sccc2n1	?	-	?	-
COCCn1c(=O)c(C(=O)NCC(F)F)nc2cccnc21	-	.	-	.
O=C1[C@@H]2C[C@@H](CN2Cc2ccccn2)Oc2ccccc2N1Cc1ccccc1	?	?	?	-
CSc1ccc(-c2cccc(CN3CCC(N[S+](=O)([O-])c4cccc(C(F)(F)F)c4)CC3)c2)cc1	10µM	.	12.6µM	.
CC(=O)N1CCN(C(=O)c2nc3cccnc3n(C3CC3)c2=O)CC1	-	.	-	.
Cc1noc(-c2ccc(OC3CN(C(=O)Nc4ccccc4)C3)cc2)n1	-	13µM	?	?
CN1C(=O)CCC2(CNC(=O)c3cccc4nccnc34)CCCC=C12 (stereo not given)	?	-	79µM	-
C=CCO[C@@H]1C[C@H]2C(=O)Nc3ccc(-c4ccc(F)cc4F)cc3C(=O)N2C1	50µM	-	?	-
O=C(NCc1ccc(C(F)(F)F)cc1)C1CN(c2ccc(Cl)cc2)C(=O)N1 (stereo not given)	?	-	?	-
Cc1nc(C)c(C(=O)N2CCC(c3noc(-c4cnccn4)n3)C2)s1 (stereo not given)	-	-	-	-
COc1ccc(N2CCN(C(=O)C3CC(=O)N(c4n[nH]c5cccc(F)c45)C3)CC2)cc1 (stereo not given)	-	-	40µM	-
N#Cc1cccc(CN2CC[C@@H]3OCC(=O)N(Cc4ccccc4)[C@H]3CC2)c1	?	-	100µM	-
Cc1ccccc1-c1cc2c(nc1-c1ccccc1)nc(C(=O)NCCN(C)C)n2C	25.1µM	?	35.5µM	-
CCCN(C)c1nccnc1OC1CCN(C(=O)c2ccoc2)C1 (stereo not given)	-	-	?	14µM
Cn1ncc2c(C(=O)Nc3ccccc3F)cc(-c3ccccc3C(F)(F)F)nc21	-	.	-	.
COc1ccccc1-c1cccc(C(=O)N2CCC[C@H]2C(=O)NC(C)C)c1	-	.	-	.
Cc1ccc(C(=O)N2CCCC(C(=O)N3CCC(N4CCCC4=O)CC3)C2)cc1 (stereo not given)	-	.	-	.
CCOc1ccccc1CN1CCC(C)(c2noc(C3CCOCC3)n2)CC1	-	-	-	-
SMILES	NIH3T3 tox	NPR1 antag	HEK cytotox	Luciferase inh
CN1c2cc(C(=O)Nc3cccc(Br)c3)ccc2C(=O)N2CCCCCC21 (stereo not given)	?	-	?	?
CCCn1nccc1C(=O)N1CCCC(CCc2cccc(C(F)(F)F)c2)C1 (stereo not given)	?	?	25µM	-
COCCN1CCCCCC(O)c2cc(C(=O)N(C)Cc3ccc(N4CCCCC4)cc3)ccc21 (stereo not given)	40µM	-	?	-
Cc1ccc(-c2cc(N3CCC(CNC(=O)c4n[nH]c5c4CCCC5)CC3)n[nH]2)cc1	28µM	?	?	?
C=CCNC(=O)N[C@H]1C[C@@H](C(=O)N[C@@H](Cc2ccc(OC)cc2)C(N)=O)N(C(=O)CC(C)(C)C)C1	-	-	-	-
Cc1nn(-c2ccc(C(C)C)cc2)c(C)c1[C@@H]1C=C[C@@H](NC(=O)NC2CCCCC2)C1	?	?	?	7.9µM
Cc1cc2cc(-c3c(C)noc3C)nc(-c3ccsc3)c2o1	?	-	?	-
CN(C)c1cccc(C(=O)NC2CCN(c3cnn(C)c(=O)c3)CC2)c1	-	-	-	25µM
CCN1c2cc(C(=O)Nc3ccc(OC(F)(F)F)cc3)ccc2C(=O)N2CCCCCC21 (stereo not given)	25µM	-	32µM	-
COc1ccc(CN2CC(Oc3ccccc3C(=O)NC3CC3)C2)cc1OC	-	-	-	-
CC(=O)c1ccc(NC(=O)c2cc3n(n2)CC(c2ccc(Br)cc2)OC3)cc1 (stereo not given)	-	?	?	-
C[S+](=O)([O-])N1CCC(c2nnc3n2C(C(=O)NCc2ccccc2F)CC3)CC1 (stereo not given)	-	.	-	.
Cc1cccc(-c2nc3ccc(C(=O)N4CCOCC4)cc3o2)n1	22.4µM	.	31.6µM	.
CC(=O)N1CCC(C(=O)N2CCC(c3nc4ncccc4[nH]3)CC2)CC1	-	.	-	.
COc1cc(Nc2nc(-c3ccccc3)no2)cc(OC)c1OC	?	-	?	32µM
CCCN(C)c1nccnc1OC1CCN(C(=O)c2ccc(OC)nc2OC)C1 (stereo not given)	-	-	?	22µM
O=C1c2c(nc(CNc3ccccc3Cl)n2Cc2ccccc2)NCCN1CC1CC1	89µM	-	100µM	-
Cc1ccccc1C(=O)NC1CCN(c2cc(-c3ccc(Cl)cc3)[nH]n2)C1 (stereo not given)	39.8µM	-	?	-
CCN1CCN(Cc2cc(C)cc(CN(C)Cc3ncc(C)[nH]3)c2C)CC1	-	-	?	39.8µM
Cc1ccc(-n2nc(C)c([C@@H]3C=C[C@@H](NCc4ccc(N(C)C)cc4)C3)c2C)cc1Cl	7.94µM	?	8.91µM	25.1µM
Cc1oc(-c2cccc(Oc3ccccc3)c2)nc1CN1CC[C@H](N(C)C)C1	79µM	-	?	-
O=C(CC1CCCN(c2cnn(CC3CC3)c(=O)c2)C1)NCc1ccccc1 (stereo not given)	35.5µM	-	?	-
COCCN1CCNc2nc(COc3cccc(C(F)(F)F)c3)n(Cc3ccccc3)c2C1=O	?	-	?	-
CO[C@H]1C(=O)N(C(C)C)[C@H]1C1CCN(C(=O)CCc2nc3ccccc3s2)CC1	-	-	-	-
Cc1ccc2c(n1)OC1(CCCC1)CN(CC1CC1)C2=O	-	.	?	.
SMILES	NIH3T3 tox	NPR1 antag	HEK cytotox	Luciferase inh
O=C(NCC1CCOCC1)c1cnc2n[nH]c(-c3ccccc3)c2n1	79µM	-	?	-
O=C(C1CCCC1)N1CC2(CCN(Cc3ccc(Cl)cc3)C2)Cc2ccccc21 (stereo not given)	40µM	.	?	.
O=c1[nH]c2cccnc2n1C1CC1	-	-	-	-
COc1cccc([S+](=O)([O-])N2CCCC3(C2)C(=NC2CCCCC2)NC(=O)N3c2cc(F)cc(F)c2)c1 (stereo not given)	-	.	-	.
COc1ccccc1Cn1c(-c2cccc(Cl)c2)nc(C)c(CCO)c1=O	?	-	?	-
O=C1c2c(nc(COc3cccc(Cl)c3)n2Cc2ccccc2)NCCN1CCOc1ccccc1	18µM	-	?	-
COc1ccccc1Nc1ccnc(N2CCN(C(=O)Cc3cccc(Cl)c3)CC2)n1	?	.	45µM	.
O=C(c1ccccc1Cl)N1CCCC(C(=O)N2CCC(c3nc4ncccc4[nH]3)CC2)C1 (stereo not given)	-	.	-	.

Assay outcomes deposited in PubChem by National Center for Advancing Translational Sciences (NCATS).
